Source: PubChem
aSyn rescue: qHTS of alpha-syn Inhibitors; Yeast expressing alpha-synuclein, growth rescue, BacTiter-Glo, 24 h; Potency, µM (doses to about 46.1 µM), without a hit: top-dose growth rescue (activation), most hits filed as activators; hit rate 0.14% among 370,000; also: % of control where 0% means no effect; nearly all actives have a fitted effect of over 65% in size
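Readout is rescue of growth in alpha-synuclein-expressing yeast, so inhibitors of toxicity appear as activators. Growth after 24 hr at 30 deg C in galactose medium is quantified by luminescence.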
TDP43 rescue: qHTS of TDP-43 Inhibitors; TDP-43 expressing yeast growth rescue, BacTiter-Glo, 24 h; Potency, µM (highest dose often 46.1 µM), without a hit: at the top dose growth rescue (activation), usual class: activators; AID 652104, 2013; hit rate 1.8% among 410,000; also: % of control where 0% means no effect; nearly all actives have a fitted effect of over 50% in size
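Yeast expressing TDP-43 (pregrown in raffinose, seeded at OD600=0.02 in galactose medium) exposed to compounds 24 hr at 30 deg C. Growth read by BacTiter-Glo luminescence; rescue of toxicity appears as increased signal.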
FUS suppressor: qHTS for Suppressors of FUS Proteinopathy: Primary screen using FUS-linked yeast assay; Potency, µM (top dose mostly 76.6 µM), most hits filed as activators; hit rate 0.24% among 390,000; S. cerevisiae FUS-expressing, growth rescue, OD600, 24 h; AID 1347120, 2019;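 also: plate controls were DMSO vehicle for no effect and reference control for full effect; nearly all actives have a fitted effect of over 55% in size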
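Galactose (2%) drives FUS expression in yeast precultured in raffinose; seeding density OD 0.005. Test compounds incubated 24hr at 30C and 99% humidity before absorbance at 600 nm was measured.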
Abeta rescue: qHTS for compounds that reverse cellular toxicity of Amyloid beta (A-beta) peptide in yeast: Primary Screen; yeast expressing A-beta42, growth rescue, OD600, 48 h; response scale: 0% DMSO, 100% iron-clioquinol control; Potency, µM (titrated, usually from 46.1 µM), hits mostly activators; hit rate 0.063% among 410,000; AID 1347071, 2019; also: nearly all actives have a fitted effect of over 55% in size
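Yeast growth medium received pinned compounds, then yeast cells expressing toxic A-beta were added; plates incubated at 30 C for 48 hr. Growth read as absorbance at 600 nm, normalized to DMSO and equimolar FeCl3 plus clioquinol controls.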
Active calls of the source: *; i = inactive; ? = inconclusive; . = no result shown; [ ] = remark or other dose. Hits are enriched below; roughly 2.1% of the tested compounds scored in any of these assays. Calls follow the shape of the dose curve; as a rule, active = well fitted curve in the direction sought with a large enough effect; inconclusive = small, poorly fitted or top-dose-only effect, or another doubt; inactive = no such curve, though single readings can be large; an effect the other way counts as inactive or inconclusive. Potency is read from the fitted curve at half-maximal effect.

SMILES	aSyn rescue	TDP43 rescue	FUS suppressor	Abeta rescue
Cc1ccc(OCc2nc3ccccc3n2C(C)C(=O)Nc2c(C)cccc2C)cc1 (stereo not given)	14.3%	25.1µM*	i	i
Cc1ccc2c(Cl)cc(Cl)c(OCC(=O)O)c2n1	-8.0%	14.1µM*	i	i
CC(C)c1ccc(NC(=O)C2C3C=CC(CC3)C2C(=O)O)cc1 (stereo not given)	3.4%	12.6µM*	i	i
Cc1ccc2nc(NNC(=O)c3ccc(S(=O)(=O)N4CCc5ccccc5C4)cc3)sc2c1	?	8.91µM*	?	i
Cc1onc(-c2c(Cl)cccc2Cl)c1C(O)c1ccccc1 (stereo not given)	28.2%	11.2µM*	i	i
CC1CCCCN1C(=S)NC(=O)c1ccco1 (stereo not given)	0.1%	18.9%	.	i
CCN(C(=O)COC(=O)c1ccco1)c1cccc2ccccc12	?	?	i	i
O=c1ccc2ccccc2c2ccccc12	?	3.16µM*	i	i
Cc1cccc(C)c1NC(=O)C(C1CC1)n1c(=O)c(-c2cc3ccccc3[nH]2)nc2ccccc21 (stereo not given)	?	?	5.62µM*	i
CCC12CC3CC(C1)CC(C(=O)O)(C3)C2	-0.3%	14.1µM*	i	i
COc1ccc(F)cc1S(=O)(=O)Nc1ccc2c(c1)CCCN2C(=O)c1cccs1	.	22.1%[9.22 µM]	i	i
CC(C)c1nc2scc(-c3ccc(Cl)cc3)c2c(=O)n1N	14.3%	14.1µM*	i	i
COc1ccc(-c2csc(NC(=O)Cc3ccccc3F)n2)cc1OC	-36.0%	?	i	i
CCCCn1c(=O)c(-c2ccccc2)c(O)c2ccccc21	-0.3%	17.8µM*	i	i
CCCc1cc(N2CCN(c3ccccc3F)CC2)n2cnnc2n1	.	20µM*	i	i
COC(=O)c1ccc(N/C(=N/S(=O)(=O)c2ccccc2)c2ccccc2)cc1	2.1%	14.5%	.	i
c1ccc(-c2ccc(CNc3nc(-c4ccccn4)nnc3-c3ccccc3)cc2)cc1	.	.	20µM*	.
CCCSc1ncc(Cl)c(C(=O)Nc2sc3c(c2C(=O)OC)CCCC3)n1	-1.1%	?	i	i
COc1ccc(NC(=O)CCC(=O)c2cccs2)cc1S(=O)(=O)Nc1ccc(Cl)cc1	2.4%	26.8%	.	i
CCOC(=O)C1CCCN(C(=O)c2cccc(NC(=O)c3nsc4ccccc34)c2)C1 (stereo not given)	.	?	?	i
COc1ccc(F)cc1-c1cc(C(=O)Nc2ccc(C)c(NS(C)(=O)=O)c2)[nH]n1	-5.9%	0.0%	i	i
N#CC(C#N)=C1C=CC=CN1/C(=C\c1ccccc1Cl)C(=O)c1ccccc1	-37.6%	?	.	i
COc1ccc(/C=N/NC(=S)SC)cc1OC	-18.5%	35.5µM*	i	?
S=c1[nH]nc(COc2ccccc2)n1/N=C/c1ccc(Cl)cc1	3.7%	10.9%	i	i
CCN(CC)S(=O)(=O)c1ccc(NC(=O)CN(c2ccccc2)S(=O)(=O)N(C)C)cc1	0.8%	4.6%	i	i
SMILES	aSyn rescue	TDP43 rescue	FUS suppressor	Abeta rescue
CCCc1cc(N2CCN(c3ccccc3)CC2)n2cnnc2n1	.	20µM*	i	i
Cc1cc(C)cc(-n2c(SCC(=O)Nc3ccccc3)nc3c(oc4ccccc43)c2=O)c1	.	14.3%	i	i
Cc1nn2c(COc3ccc(NC(=O)C(C)C)cc3)nnc2c2ccccc12	-4.0%	14.9%	i	i
Nc1c(C(=O)c2ccc(Br)s2)oc2ccccc12	0.4%	12.6µM*	i	i
CCN(CC)C(=O)c1c(-c2ccccc2)c(-c2ccccc2)nn(C)c1=O	.	4.6%	i	i
COCOCCn1cc(CN2CCS(=O)(=O)N(Cc3ccc(-c4ccc(Cl)cc4)cc3)C(C(C)C)C2=O)nn1 (stereo not given)	4.2%	18.3%	i	i
O=C(Cn1nc(-c2ccco2)ccc1=O)Nc1cc(C(F)(F)F)ccc1Cl	-10.2%	17.0%	i	i
CCNc1nc(N2CCCCC2)nc(-n2nnc(C(=O)OCC)c2C)n1	0.2%	17.8µM*	i	i
COc1cccc(N2CCN(C(=O)c3ccc(-c4ccccc4)cc3)CC2)c1	11.1%	12.6µM*	?	i
COc1cc(NC(=O)c2ccc(-c3nc(CSc4ccccc4)c(C)o3)cc2)cc(OC)c1	.	-7.2%	?	i
Cc1ccc(Cn2c(=O)c3c(nc4n3CCN4c3cc(C)cc(C)c3)n(C)c2=O)cc1	.	21.7%	i	i
CC1CC1C(=O)OCC(=O)NC(=O)NC12CC3CC(CC(C3)C1)C2 (stereo not given)	8.2%	-1.0%	i	8.91µM*
Cc1onc(-c2ccc3c(c2)OCO3)c1-c1ccc2[nH]ccc2c1	-24.0%	22.4µM*	i	i
CN(C(=O)c1ccc2c(c1)C(=O)N(CCC1=CCCCC1)C2=O)C1CCCCC1	7.3%	22.4µM*	i	i
CN1/C(=C/C(=O)COC(=O)C2COc3ccccc3O2)C(C)(C)c2ccccc21 (stereo not given)	1.6%	31.6µM*	i	i
Cc1nn(-c2ccccc2)c2c1N(CCCC(=O)NCc1ccccc1)C(=O)CS2	.	?	i	i
OC(c1ccccc1)c1nc(-c2cc3ccccc3o2)cs1 (stereo not given)	11.2%	14.1µM*	i	i
OC(c1ccccc1)c1nc(-c2cccc(F)c2)cs1 (stereo not given)	24.7%	?	i	i
O=C(Nc1ccc(F)cc1)c1ccccc1Oc1ccc(C(F)(F)F)cc1[N+](=O)[O-]	14.1µM*	22.4µM*	.	i
COc1cc(OC)cc(C(=O)NNc2nc3cc4c(cc3s2)OCO4)c1	7.0%	10µM*	i	i
COc1ccc(-c2nnc3sc(COc4ccc(C)cc4)nn23)cc1	-9.3%	9.3%	i	i
COC(=O)[C@]12C[C@H](CC(=O)N3CCSCC3)C(=O)N(Cc3ccccc3)C1=C[C@H](COCc1ccccc1)O[C@@H]2C	.	.	i	.
Cc1ccc(NCc2cccn2-c2nnc(N3CCCCCC3)s2)cc1	0.9%	29.6%	i	i
CCc1ccc(NC(=O)CSc2nnc(-c3ccccc3)n2C)cc1	3.0%	.	.	.
CC(=O)Nc1ccccc1	-2.5%	20.3%	i	i
SMILES	aSyn rescue	TDP43 rescue	FUS suppressor	Abeta rescue
CCN(C(=O)CSc1nc2ccccc2nc1Cc1cccc(OC)c1)c1cccc(C)c1	.	-8.3%	i	i
O=C(NCC1CCCO1)c1cc2c([nH]c3ccccc32)c(-c2cccc(Cl)c2)n1 (stereo not given)	0.0%	20µM*	?	i
Cn1nc(C(C)(C)C)cc1C(=O)N1CCCCC1c1cc(C(=O)Nc2cccc3c2CCCC3)no1 (stereo not given)	8.2%	6.5%	31.6µM*	i
CC1(C(=O)N2CCN(c3ccc([N+](=O)[O-])cc3)CC2)CC1(Cl)Cl (stereo not given)	-3.1%	11.2µM*	i	i
COCCNC(=O)c1cnn2c(C(F)F)cc(-c3ccc(C)cc3)nc12	0.4%	0.0%	i	i
O=C(O)CSc1ncnc2c1oc1ccccc12	-0.4%	-13.8%	i	i
FC(F)(F)c1cccc(NC(=S)NCC2COc3ccccc3O2)c1 (stereo not given)	-28.8%	35.5µM*	i	i
